Source: PubChem (Fisher Drug Discovery Resource Center)
mcGAS RapidFire: mouse cGAS inhibition by mass spec. Q8C6L5. recombinant mouse cGAS, cGAMP by RapidFire MS. inhibition, % at 12.5 µM. hit rate 0.18% among 130,000. AID 1259397;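 active means inhibition of cGAS enzyme activity at or above 60%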;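 further: enzyme stimulated by 45 bp dsDNA with ATP and GTP substrates; cGAMP share of summed cGAMP plus half ATP and half GTP signals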
Target sequence (Q8C6L5 whole entry, looked up): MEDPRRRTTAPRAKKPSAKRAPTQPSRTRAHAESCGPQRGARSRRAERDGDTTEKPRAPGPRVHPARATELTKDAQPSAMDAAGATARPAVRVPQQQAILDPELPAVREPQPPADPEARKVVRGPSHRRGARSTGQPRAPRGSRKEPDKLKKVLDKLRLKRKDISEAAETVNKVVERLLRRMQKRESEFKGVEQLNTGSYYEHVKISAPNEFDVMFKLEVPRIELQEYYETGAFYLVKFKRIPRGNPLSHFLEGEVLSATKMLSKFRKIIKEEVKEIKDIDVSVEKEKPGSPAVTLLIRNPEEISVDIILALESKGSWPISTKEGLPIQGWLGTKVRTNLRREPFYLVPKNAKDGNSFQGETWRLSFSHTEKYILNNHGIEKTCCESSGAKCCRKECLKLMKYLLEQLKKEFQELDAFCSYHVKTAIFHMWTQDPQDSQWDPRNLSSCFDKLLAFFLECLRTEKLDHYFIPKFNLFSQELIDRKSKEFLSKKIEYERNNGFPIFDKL
An asterisk follows results filed as active; ! = not confirmed by another sample. The entries come from a sample that favours hits as a whole.

SMILES	mcGAS RapidFire
Cc1nn(CC(=O)c2ccc(Cl)cc2Cl)c(C)[n+]1N	-14
CN(CCN(C)S(=O)(=O)c1c(Cl)cccc1Cl)C1CCCCC1	-5
CN(CC(=O)Nc1ccc(N2CCOCC2)cc1)C(=O)COc1ccccc1C#N	69*
COc1cccc(C2CCCN2c2ccc(-c3nc(C4CC4)no3)cn2)c1 (configuration not stated)	-5
N#CC(=Cc1ccc([N+](=O)[O-])o1)c1nc(C2CC2)cs1	-16
COc1ccc(-c2ccnc3[nH]n(-c4nc(C)cc(C)n4)c(=O)c23)cc1	-42
Cc1cc(O)c(CN2CCN(CC(=O)N3CCCCC3)CC2)cc1C	-6
N[n+]1cnn(CC(=O)c2ccccc2)c1	6
O=C(Nc1ccccc1)C1CCCN(CC2CCCCO2)C1 (configuration not stated)	13
Cn1nnnc1SCCNC(=O)CN1CCOc2ccccc2C1	-16
C=CCn1c(-c2ccc(OC)cc2)nn(CN(CC(C)C)C2CCS(=O)(=O)C2)c1=S (configuration not stated)	0
N#CCCCCS(=O)(=O)Nc1ccc(N2CCCC2)c(F)c1	63*
CC(=O)N1N=C(c2nc(Cl)ccc2Cl)OC1(C)c1ccc(Br)cc1 (configuration not stated)	-2
COCCn1c(O)c(C=NN=C(c2ccccc2)c2ccccc2)c(=O)[nH]c1=S	-6
O=C1NC2(CCOc3ccccc32)C(=O)N1CCN1C(=O)c2ccccc2C1=O (configuration not stated)	-10
CCCOC1CCCN(c2cc(CCN)nc(C)n2)C1 (configuration not stated)	97*
COc1ccc2nc3cc(Cl)ccc3c(Nc3cc(CN4CCCC4)c(O)c(CN4CCCC4)c3)c2n1	33
C=CCN=c1scc(-c2ccc(Cl)c(Cl)c2)n1N=Cc1cccnc1	47
N#Cc1ccc(N=Nc2c(-c3ccc([N+](=O)[O-])cc3)[nH]n(-c3ccccc3)c2=O)cc1	-3
COc1ccc(CNc2c[nH]c(=O)cc2C)cc1OCCCC#N	83*
COc1ccc(OC)c(C(=O)N2CCCC(N3CCN(c4ccccc4C)CC3)C2)c1 (configuration not stated)	-7
S=c1[nH]nc2c3cnn(-c4ccccc4)c3ncn12	-3
CCCOCC(=O)N1CCC(N2CCCC(C(=O)N3CCN(C)CC3)C2)CC1 (configuration not stated)	-10
CC1=C(c2ccc(F)cc2)[N+](=O)C(C)(C)N1[O-]	-9
Cn1c(N)c(C(=O)CSc2nnc3c(n2)[nH]c2ccccc23)c(=O)n(C)c1=O	-5
SMILES	mcGAS RapidFire
c1ccc(CCc2nn3c(C4COc5ccccc5O4)nnc3s2)cc1 (configuration not stated)	54
O=c1c(O)cccc2cc(O)c(O)c(O)c12	65*
CCCCc1ccc(NC(=O)c2cc(=O)c(OCc3ccccc3)cn2C)cc1	-4
O=C(O)C1CSC(c2cc(Br)c(O)c(Br)c2)N1 (configuration not stated)	87*
CC(C)c1nc(NC(=O)c2cn(Cc3cccs3)nn2)n[nH]1	-5
N#Cc1cccc(S(=O)(=O)Nc2c(F)cccc2N2CCCC2)c1	-1
O=C1CC(C(F)(F)F)N(C(=O)COC(=O)c2cccc(OCC3CCCO3)c2)c2ccccc2N1 (configuration not stated)	94*
COc1ccc(-n2cc(C(=O)c3cc(F)ccc3O)cc(C#N)c2=O)cc1OC	-7
Cc1cc(NN=Cc2ccccn2)nc2ccccc12	-3
COc1ccc(-c2ccc(NC(=O)C3CC3)nc2)c2cccnc12	-14
CN(C)C(=O)CSc1nc2scc(-c3cccs3)c2c(=O)[nH]1	0
Cc1cc(O)c(C2=Nc3ccccc3SC(c3ccc([N+](=O)[O-])cc3)C2)c(=O)o1 (configuration not stated)	-4
O=C(O)C=Cc1ccc([N+](=O)[O-])o1	2
O=C(O)C1Sc2[nH]c(=O)sc2C2c3cc(Cl)cc(Cl)c3OC(=O)C12 (configuration not stated)	57
CC(CC#N)Sc1ccccc1NC(=O)C1CC(=O)N(CC2CC2)C1 (configuration not stated)	66*
Cc1cc(-c2cc(=O)[nH]c(-c3ccc(CN4CCN(C)CC4)cc3)n2)c(C)o1	71*
CN1CCN(C(=O)CCCc2nnc3n(C)c(=O)c4sccc4n23)CC1	2
O=C(c1ccccc1-n1cccn1)N1CCN(Cc2ccccc2)CC1	-12
NC1(C(=O)O)CCN(Cc2ccccc2-c2ccco2)C1 (configuration not stated)	-19
COc1ccc(-c2ccc(F)c(CO)c2)nn1	-4
CC(C)n1nccc1NC(=O)COc1ccccc1C#N	3
CN1CCN(C2CCN(C(=O)c3ccccc3)CC2)CC1C(=O)O (configuration not stated)	11
O=c1c2cc([N+](=O)[O-])ccc2nc2n1CCC2=Cc1ccccc1	1
